# From PubChem BioAssay (Tox21)
# A number with no mark means an inactive call. Records with an inconclusive call do not appear. Where a call stands in place of a potency, no number is given. Active and inactive are the calls of the source. Unless noted, calls come from the whole dose curve.
# Tests used:
# [1] = Nuclear factor erythroid 2-related factor 2/antioxidant responsive element (Nrf2/ARE) small molecule agonists: qHTS cell viability counter screen in human keratinocytes (AID 1919968; active = well fitted curve in the direction sought with a large enough effect in the repeat runs; an effect the other way counts as inactive or inconclusive; note: nearly all actives have a fitted effect of over 55% in size; note: potency is the fitted concentration of half-maximal effect)
# How it was run: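 Seed 1,500 KeratinoSens cells per well, then incubate 5 h at 37 C/5% CO2. Add compounds in DMSO and incubate 23 h. Add CellTiter-Fluor, wait 1 h and read fluorescence.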
# [2] = Nuclear factor erythroid 2-related factor 2/antioxidant responsive element (Nrf2/ARE) small molecule agonists: luciferase reporter gene qHTS assay in human keratinocytes (AID 1919969); note: nearly all actives have a fitted effect of over 35% in size; note: potency is the fitted concentration of half-maximal effect
# [3] = target: Gonadotropin-releasing hormone receptor (Homo sapiens) (UniProt P30968); assay: Human gonadotropin-releasing hormone receptor (GnRHR) small molecule agonists, calcium flux assay in GnRHR-HEK293 cells (AID 1920063); note: nearly all actives have a fitted effect of over 35% in size
# How it was run: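 Cells: HEK293 stably expressing human GnRHR. Steps: overnight (18 h) culture, 1 h calcium dye loading at 37 C, compound addition, kinetic fluorescence read at 480/540 nm. Each compound tested at 15 concentrations in triplicate.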
# [4] = target: KiSS-1 receptor (Homo sapiens) (UniProt Q969F8); assay: Human kisspeptin (KISS1R) small molecule agonists, calcium flux assay in KISS1R-HEK293 cells (AID 1920064; active = well fitted curve in the direction sought with a large enough effect in the repeat runs; an effect the other way counts as inactive or inconclusive)
# How it was run: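 Cells plated and incubated 18 h; dye added, 1 h at 37 C; compounds in DMSO pinned in; signal read at 480/540 nm every second for 3 min. Each compound tested at 15 concentrations in triplicate.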
# [5] = G protein-coupled receptor (GPCR) small molecule agonists, calcium flux assay: HEK293 wild type cell line counter screen (AID 1920065)
# How it was run: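 Counter-screen of the Tox21 10K library for non-specific calcium release: dye-loaded cells received compounds in DMSO and were monitored by kinetic fluorescence (480/540 nm, 3 min). Fifteen concentrations, run in triplicate.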
# [6] = p53 small molecule agonists, cell-based qHTS assay with human liver microsomes: qHTS cell viability counter screen (AID 1963579); note: nearly all actives have a fitted effect of over 45% in size
# How it was run: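 Metabolic activation used human liver microsomes and NADPH, both 0.5 mg/mL final, over 16 hours at 37 C on p53RE-bla cells (4,000/well). Cytotoxicity measured by CellTiter-Glo luminescence, 30 min at room temperature.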
# [7] = target: 5-hydroxytryptamine receptor 2A (Homo sapiens) (UniProt P28223); assay: 5-hydroxytryptamine receptor 2A (HTR2A) small molecule antagonists, cell-based qHTS assay (AID 1963586); note: nearly all actives have a fitted effect of over 45% in size
# How it was run: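 Antagonist-mode intracellular calcium assay: DOI (4 nM) added after 5 min compound pre-incubation at room temperature to dye-loaded HTR2A-CHO cells. Fluorescence followed for 3 min, sampled every second.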
# [8] = target: 5-hydroxytryptamine receptor 2A (Homo sapiens) (UniProt P28223); assay: 5-hydroxytryptamine receptor 2A (HTR2A) small molecule agonists, cell-based qHTS assay (AID 1963587); note: nearly all actives have a fitted effect of over 30% in size; note: potency is the fitted concentration of half-maximal effect
# How it was run: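 HTR2A-CHO cells, plated 18 h at 37 C/5% CO2, dye-loaded 1 h at 37 C; compounds in DMSO added by pin tool (agonist mode). Intracellular calcium flux read as kinetic fluorescence on FDSS over 2 min at 1 s intervals.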
# [9] = target: Muscarinic acetylcholine receptor M1 (Homo sapiens) (UniProt P11229); assay: Cholinergic receptor muscarinic 1 (CHRM1) small molecule antagonists, cell-based qHTS assay (AID 1963588); note: nearly all actives have a fitted effect of over 40% in size; note: potency is the fitted concentration of half-maximal effect
# How it was run: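 CHRM1-CHO calcium-flux assay, antagonist mode. Cells were seeded 18 h, dye-loaded 1 h at 37 C and given compound for 5 min at RT, then acetylcholine was added at 50nM. FDSS fluorescence was read 3 min; 15 concentrations, three runs.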
# [10] = target: Muscarinic acetylcholine receptor M1 (Homo sapiens) (UniProt P11229); assay: Cholinergic receptor muscarinic 1 (CHRM1) small molecule agonists, cell-based qHTS assay (AID 1963589); note: nearly all actives have a fitted effect of over 35% in size
# How it was run: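 Agonist-mode qHTS in CHO cells stably carrying human muscarinic M1. Intracellular calcium is tracked by fluorescence every second after compound transfer; each compound runs at 15 concentrations in three independent runs.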
# [11] = target: Beta-2 adrenergic receptor (Homo sapiens) (UniProt P07550); assay: Adrenergic beta2 receptor (ADRB2) small molecule antagonists, cell-based qHTS assay (AID 1963592); note: series mostly up to about 92 µM; nearly all actives have a fitted effect of over 50% in size
# How it was run: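 Cells (CHO, stable ADRB2 overexpression) incubated 18-20hr at 37C; compounds added from DMSO; agonist mix (1nM isoproterenol, 100uM IBMX, 25uM Ro-20-1724) added; 0.5hr RT; d2-cAMP and anti-cAMP-cryptate added; 1hr RT; 665/615 nm read.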
# [12] = target: D(2) dopamine receptor (Homo sapiens) (UniProt P14416); assay: Dopamine D2 receptor (DRD2) small molecule agonists, cell-based qHTS assay (AID 1963594); note: nearly all actives have a fitted effect of over 35% in size
# How it was run: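 HEK293 cells stably expressing DRD2 were cultured 24 h at 37 C, then given Ro20-1724 (0.1 mM final) and compounds for 10 min at room temperature. NKH477 (200nM) was then added for 30 min. cAMP was read by HTRF.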
# [13] = target: D(2) dopamine receptor (Homo sapiens) (UniProt P14416); assay: Dopamine D2 receptor (DRD2) small molecule antagonists, cell-based qHTS assay (AID 1963595; active = well fitted inhibition curve with a large enough effect in the signal ratio in the repeat runs, with a control signal flat; the % refers to the signal ratio; note: potency is the fitted concentration of half-maximal effect)
# How it was run: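 Human DRD2 antagonist qHTS measuring cAMP by HTRF. The cells are exposed to compound for 10 min, then to NKH477 (200 nM) and quinpirole (12 nM) for 30 min at RT, with Ro20-1724 (0.1 mM) present throughout.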
# [14] = p53 small molecule agonists, cell-based qHTS assay: qHTS cell viability counter screen (AID 1963581); note: nearly all actives have a fitted effect of over 45% in size
# How it was run: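 Cells: HCT-116 with p53 response element-driven beta-lactamase. Treatment: 16 h, 37 C, compounds in DMSO. Read: CellTiter-Glo luminescence after 30 min RT.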
# [15] = target: Beta-2 adrenergic receptor (Homo sapiens) (UniProt P07550); assay: Adrenergic beta2 receptor (ADRB2) small molecule agonists, cell-based qHTS assay (AID 1963593);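 note: CHO cells stably overexpressing human ADRB2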
# How it was run: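 CHO cells stably over-expressing ADRB2 were plated overnight at 37C, then dosed with compounds plus a stimulation mix containing 100uM IBMX and 25uM Ro-20-1724 for 0.5hr at room temperature. cAMP was measured by HTRF competition, 1hr.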
# [16] = p53 small molecule agonists, cell-based qHTS assay with rat liver microsomes: qHTS cell viability counter screen (AID 1963580); note: nearly all actives have a fitted effect of over 45% in size
# How it was run: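 In HCT-116 cells carrying a p53 response element-bla reporter, compounds were metabolically activated in situ by rat liver microsomes with NADPH over 16 h. Cell ATP content then served as the cytotoxicity measure.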
# [17] = cAMP Responsive Elements (CRE) small molecule agonists, cell-based qHTS assay (AID 1963590)
# How it was run: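 Agonist mode qHTS in CRE-bla HEK 293T cells: compounds dosed from DMSO for 3 h at 37 C/5% CO2, followed by LiveBLAzer B/G FRET substrate for 2 h at room temperature.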
# [18] = cAMP Responsive Elements (CRE) small molecule antagonists, cell-based qHTS assay (AID 1963591; active = well fitted inhibition curve with a large enough effect in the signal ratio in the repeat runs, not every such curve was filed as active; the % refers to the signal ratio)
# How it was run: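 Antagonist mode: test compounds are co-incubated with the adenylyl cyclase activator NKH477 (0.25 uM final) on CRE-bla HEK293T cells for 3 h at 37 °C, followed by LiveBLAzer substrate loading.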
# Chain of Beta-2 adrenergic receptor (Homo sapiens) (P07550 whole entry, looked up): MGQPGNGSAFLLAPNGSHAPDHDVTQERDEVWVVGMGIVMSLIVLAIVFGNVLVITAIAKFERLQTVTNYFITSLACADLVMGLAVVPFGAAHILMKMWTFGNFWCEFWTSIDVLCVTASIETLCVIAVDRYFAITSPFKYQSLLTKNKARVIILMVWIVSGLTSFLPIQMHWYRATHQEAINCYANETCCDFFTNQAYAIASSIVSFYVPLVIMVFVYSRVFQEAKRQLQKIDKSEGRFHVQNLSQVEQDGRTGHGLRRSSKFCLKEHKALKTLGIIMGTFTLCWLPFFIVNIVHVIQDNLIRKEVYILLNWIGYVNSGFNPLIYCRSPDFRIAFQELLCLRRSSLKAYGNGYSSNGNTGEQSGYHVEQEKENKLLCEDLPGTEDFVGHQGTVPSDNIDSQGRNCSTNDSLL
# Chain of Muscarinic acetylcholine receptor M1 (Homo sapiens) (P11229 whole entry, looked up): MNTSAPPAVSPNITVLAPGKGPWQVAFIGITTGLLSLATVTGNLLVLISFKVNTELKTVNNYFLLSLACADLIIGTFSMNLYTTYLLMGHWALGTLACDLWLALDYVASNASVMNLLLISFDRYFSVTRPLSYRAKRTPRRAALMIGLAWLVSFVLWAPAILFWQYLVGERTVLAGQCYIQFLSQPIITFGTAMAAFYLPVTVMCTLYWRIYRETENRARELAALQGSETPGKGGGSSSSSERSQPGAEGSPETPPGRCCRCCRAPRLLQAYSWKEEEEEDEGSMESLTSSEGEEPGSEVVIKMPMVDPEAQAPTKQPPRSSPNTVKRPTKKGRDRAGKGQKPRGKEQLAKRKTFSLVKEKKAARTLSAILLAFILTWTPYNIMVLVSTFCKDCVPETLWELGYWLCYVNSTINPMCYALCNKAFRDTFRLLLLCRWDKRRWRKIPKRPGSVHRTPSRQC
# Chain of D(2) dopamine receptor (Homo sapiens) (P14416 whole entry, looked up): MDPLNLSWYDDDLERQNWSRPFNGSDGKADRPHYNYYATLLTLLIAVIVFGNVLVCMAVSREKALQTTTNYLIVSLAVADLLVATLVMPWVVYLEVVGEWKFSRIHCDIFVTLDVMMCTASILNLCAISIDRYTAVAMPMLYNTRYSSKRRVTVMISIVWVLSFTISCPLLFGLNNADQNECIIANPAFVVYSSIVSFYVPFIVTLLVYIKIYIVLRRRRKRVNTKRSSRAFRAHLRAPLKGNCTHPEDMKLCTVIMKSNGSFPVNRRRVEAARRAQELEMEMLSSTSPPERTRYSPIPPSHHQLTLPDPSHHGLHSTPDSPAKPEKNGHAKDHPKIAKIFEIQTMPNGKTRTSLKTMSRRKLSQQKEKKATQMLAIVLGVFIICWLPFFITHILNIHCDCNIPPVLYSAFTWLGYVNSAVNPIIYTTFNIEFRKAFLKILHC
# Chain of 5-hydroxytryptamine receptor 2A (Homo sapiens) (P28223 whole entry, looked up): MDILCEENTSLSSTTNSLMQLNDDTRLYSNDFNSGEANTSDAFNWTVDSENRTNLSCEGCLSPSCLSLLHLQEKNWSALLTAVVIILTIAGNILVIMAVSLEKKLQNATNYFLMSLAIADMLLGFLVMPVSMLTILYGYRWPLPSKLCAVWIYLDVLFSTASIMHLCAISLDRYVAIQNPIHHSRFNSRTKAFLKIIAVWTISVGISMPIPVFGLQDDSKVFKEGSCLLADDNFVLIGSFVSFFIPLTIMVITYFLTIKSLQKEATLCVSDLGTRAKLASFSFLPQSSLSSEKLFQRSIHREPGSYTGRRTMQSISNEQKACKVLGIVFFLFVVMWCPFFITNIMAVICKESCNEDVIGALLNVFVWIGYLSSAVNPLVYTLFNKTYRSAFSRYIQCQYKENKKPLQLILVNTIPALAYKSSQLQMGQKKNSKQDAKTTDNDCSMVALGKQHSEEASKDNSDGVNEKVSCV
# Chain of KiSS-1 receptor (Homo sapiens) (Q969F8 whole entry, looked up): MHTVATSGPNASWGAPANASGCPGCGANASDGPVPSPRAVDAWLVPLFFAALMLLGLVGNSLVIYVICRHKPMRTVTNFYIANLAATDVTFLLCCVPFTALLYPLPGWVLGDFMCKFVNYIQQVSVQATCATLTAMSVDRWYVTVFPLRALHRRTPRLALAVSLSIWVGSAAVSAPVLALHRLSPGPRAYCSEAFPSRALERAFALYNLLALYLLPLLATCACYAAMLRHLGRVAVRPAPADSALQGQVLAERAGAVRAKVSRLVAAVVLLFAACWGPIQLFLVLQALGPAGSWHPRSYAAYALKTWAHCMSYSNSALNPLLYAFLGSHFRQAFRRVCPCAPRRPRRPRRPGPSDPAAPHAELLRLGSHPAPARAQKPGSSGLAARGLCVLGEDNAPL
# Chain of Gonadotropin-releasing hormone receptor (Homo sapiens) (P30968 whole entry, looked up): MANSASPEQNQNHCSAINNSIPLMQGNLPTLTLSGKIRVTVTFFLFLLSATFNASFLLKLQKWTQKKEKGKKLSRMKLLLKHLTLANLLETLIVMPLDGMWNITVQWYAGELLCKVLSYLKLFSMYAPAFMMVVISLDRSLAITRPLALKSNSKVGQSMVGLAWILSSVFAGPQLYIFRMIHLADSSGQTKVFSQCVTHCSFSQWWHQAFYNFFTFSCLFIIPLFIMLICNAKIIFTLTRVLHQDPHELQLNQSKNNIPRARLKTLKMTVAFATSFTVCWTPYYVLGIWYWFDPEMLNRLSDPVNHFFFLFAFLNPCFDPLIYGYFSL
smiles,measurement,setting,value
CCO[Si](CCCSSSSCCC[Si](OCC)(OCC)OCC)(OCC)OCC,Potency,[1],61.2 µM (active)
same,Potency,[2],inactive
same,Potency,[3],inactive
same,Potency,[4],inactive
same,Potency,[5],inactive
same,Potency,[6],inactive
same,Potency,[7],inactive
same,Potency,[8],49 µM (active)
same,Potency,[9],inactive
same,Potency,[10],inactive
same,Potency,[11],inactive
same,Potency,[12],inactive
same,Potency,[13],inactive
CC1(C)O[C@@H]2C[C@H]3[C@@H]4C[C@H](F)C5=CC(=O)C=C[C@]5(C)[C@H]4[C@@H](O)C[C@]3(C)[C@]2(C(=O)CO)O1,Potency,[1],inactive
same,Potency,[2],inactive
same,Potency,[3],inactive
same,Potency,[4],inactive
same,Potency,[5],inactive
same,Potency,[6],inactive
same,Potency,[14],inactive
same,Potency,[11],inactive
same,Potency,[15],inactive
same,Potency,[12],inactive
same,Potency,[13],inactive
Cc1cc(C(=C2C=CC(=Nc3ccc(S(=O)(=O)O)cc3S(=O)(=O)O)C=C2)c2ccc(Nc3ccc(S(=O)(=O)O)cc3)cc2)ccc1N,Potency,[1],inactive
same,Potency,[2],inactive
same,Potency,[3],inactive
same,Potency,[4],inactive
same,Potency,[5],inactive
same,Potency,[16],inactive
same,Potency,[14],inactive
same,Potency,[7],inactive
same,Potency,[8],inactive
same,Potency,[9],inactive
same,Potency,[17],inactive
same,Potency,[18],inactive
same,Potency,[15],inactive
same,Potency,[12],inactive
same,Potency,[13],inactive
O=C(c1ccccc1)C1CCC1,Potency,[1],inactive
same,Potency,[2],inactive
same,Potency,[3],inactive
same,Potency,[4],inactive
same,Potency,[5],inactive
same,Potency,[16],inactive
same,Potency,[14],inactive
same,Potency,[7],inactive
same,Potency,[8],inactive
same,Potency,[9],inactive
same,Potency,[10],inactive
same,Potency,[18],inactive
same,Potency,[11],inactive
same,Potency,[15],inactive
same,Potency,[13],inactive
C1CCCCCCCCCCC1,"activity change, negative = cytotoxicity",[1],0.761% [at 19 µM]
same,"activity, positive = activation",[2],-8.94% [at 19 µM]
same,activity change,[3],"-0.293% [at 11.8 µM, active compounds read high]"
same,activation,[4],1.26% [at 15.8 µM]
same,activation,[5],-0.978% [at 11.8 µM]
same,"activity change, negative = cytotoxicity",[16],0.482% [at 13.5 µM]
same,"activity change, negative = cytotoxicity",[14],9.85% [at 13.5 µM]
same,"activity, negative = inhibition",[7],-15.5% [at 12.7 µM]
same,activation,[8],-0.851% [at 15.9 µM]
same,"activity, negative = inhibition",[9],10.4% [at 12.6 µM]
same,activation,[10],-0.458% [at 15.8 µM]
same,activation,[17],-0.929% [at 19 µM]
same,"activity change, negative = inhibition",[18],-1.59% [at 18.9 µM]
same,"activity change, negative = inhibition",[11],0.327% [at 19 µM]
same,activation,[12],-2.66% [at 19 µM]
same,"activity change, negative = inhibition",[13],-0.815% [at 18.9 µM]
CC(N)=O,Potency,[1],inactive
same,Potency,[2],inactive
same,Potency,[3],inactive
same,Potency,[4],inactive
same,Potency,[5],inactive
same,Potency,[16],inactive
same,Potency,[14],inactive
same,Potency,[7],inactive
same,Potency,[8],inactive
same,Potency,[10],inactive
same,Potency,[18],inactive
same,Potency,[11],inactive
same,Potency,[12],inactive
same,Potency,[13],inactive
Nc1ccccc1Nc1ccccc1,Potency,[1],48.7 µM (active)
same,Potency,[2],21.8 µM (active)
same,Potency,[3],inactive
same,Potency,[4],inactive
same,Potency,[5],inactive
same,Potency,[6],inactive
same,Potency,[7],inactive
same,Potency,[8],inactive
same,Potency,[9],inactive
same,Potency,[10],inactive
same,Potency,[18],inactive
same,Potency,[12],inactive
same,Potency,[13],inactive
O=C1c2cccc3c2[C@H](CCC3)CN1[C@@H]1CN2CCC1CC2,Potency,[1],inactive
same,Potency,[2],inactive
same,Potency,[3],inactive
same,Potency,[4],inactive
same,Potency,[5],inactive
same,Potency,[16],inactive
same,Potency,[14],inactive
same,Potency,[7],inactive
same,Potency,[8],inactive
same,Potency,[10],inactive
same,Potency,[17],inactive
same,Potency,[18],inactive
same,Potency,[11],inactive
same,Potency,[13],inactive
FC(F)(Cl)C(F)(Cl)Cl,Potency,[1],inactive
same,Potency,[2],inactive
same,Potency,[3],inactive
same,Potency,[4],inactive
same,Potency,[5],inactive
same,Potency,[16],inactive
same,Potency,[14],inactive
same,Potency,[7],inactive
same,Potency,[8],inactive
same,Potency,[9],inactive
same,Potency,[10],inactive
same,Potency,[17],inactive
same,Potency,[18],inactive
same,Potency,[11],inactive
CCC(C)(CCC(C)C)C(=O)O (stereo unspecified),Potency,[1],inactive
same,Potency,[2],inactive
same,Potency,[3],inactive
same,Potency,[4],inactive
same,Potency,[5],inactive
same,Potency,[16],inactive
same,Potency,[14],inactive
same,Potency,[7],inactive
same,Potency,[8],inactive
same,Potency,[9],inactive
same,Potency,[10],inactive
same,Potency,[17],inactive
same,Potency,[18],inactive
same,Potency,[11],inactive
same,Potency,[12],inactive
same,Potency,[13],inactive
CCCCCCCCS(=O)(=O)O,Potency,[1],inactive
same,Potency,[2],inactive
same,Potency,[3],inactive
same,Potency,[4],inactive
same,Potency,[5],inactive
same,Potency,[16],inactive
same,Potency,[14],inactive
same,Potency,[7],inactive
same,Potency,[8],inactive
same,Potency,[9],inactive
same,Potency,[10],inactive
same,Potency,[17],inactive
same,Potency,[18],inactive
same,Potency,[11],inactive
same,Potency,[12],inactive
same,Potency,[13],inactive
CCOc1ccc2[nH]cc(C(=O)NCc3ccccc3)c(=O)c2n1,Potency,[1],inactive
same,Potency,[2],inactive
same,Potency,[3],inactive
same,Potency,[4],inactive
same,Potency,[5],inactive
same,Potency,[16],inactive
same,Potency,[14],inactive
same,Potency,[7],inactive
same,Potency,[8],inactive
same,Potency,[9],inactive
same,Potency,[10],inactive
same,Potency,[11],inactive
same,Potency,[15],inactive
same,Potency,[12],inactive
same,Potency,[13],inactive
CC(=O)c1ccc2c(c1)N(CCCN(C)C)c1ccccc1S2,Potency,[1],inactive
same,Potency,[2],inactive
same,Potency,[3],inactive
same,Potency,[4],inactive
same,Potency,[5],inactive
same,Potency,[6],inactive
same,Potency,[8],inactive
same,Potency,[9],0.41 µM (active)
same,Potency,[10],inactive
same,Potency,[17],inactive
same,Potency,[18],inactive
same,Potency,[11],inactive
same,Potency,[12],inactive
same,Potency,[13],1.68 µM (active)
CCOC(=O)CC(C)C,Potency,[1],inactive
same,Potency,[2],inactive
same,Potency,[3],inactive
same,Potency,[4],inactive
same,Potency,[5],inactive
same,Potency,[16],inactive
same,Potency,[14],inactive
same,Potency,[8],inactive
same,Potency,[9],inactive
same,Potency,[10],inactive
same,Potency,[17],inactive
same,Potency,[18],inactive
same,Potency,[11],inactive
same,Potency,[12],inactive
same,Potency,[13],inactive
